Data taken from PubChem BioAssay (Tox21).
Where “and” joins values, the source holds several entries; their conditions need not be identical. Equal values may be shown once. Calls of active or inactive are those of the source. A call without a number means that no potency is given here. Unless noted, calls follow the shape of the dose curve; as a rule, active = well fitted curve in the direction sought with a large enough effect in the repeat runs; inconclusive = weak or mixed curves; inactive = no such curve, though single readings can be large; an effect the other way counts as inactive or inconclusive.

How the values were obtained:
[1] = qHTS assay for identifying genotoxic compounds that show differential cytotoxicity against isogenic chicken DT40 cell lines with known DNA damage response pathways - wild type cell line (AID 743012); also: nearly all actives have a fitted effect of over 60% in size; also: potency is read from the fitted curve at half-maximal effect
Summary of the method: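 Endpoint: CellTiter-Glo luminescence, 30 min RT. Cells: wild type DT40, 300/well. Exposure: compounds in DMSO, 40 h, 37 C/5% CO2, after ~0.5 h pre-incubation.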

[2] = biological target: Androgen receptor (Homo sapiens) (UniProt P10275); assay: qHTS assay to identify small molecule agonists of the androgen receptor (AR) signaling pathway (AID 743036; active = well fitted activation curve with a large enough effect in the signal ratio in the repeat runs, with a control signal flat, not every such curve was filed as active; inconclusive = weak or mixed curves, or effect the other way; inactive = no such curve, though single readings can be large or run the other way; the % refers to the signal ratio)
Summary of the method: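 Beta-lactamase under UAS control, stably integrated in HEK293 GripTite cells, reports receptor activation. After 16 h compound treatment, cells received FRET substrate for 2 h at room temperature before fluorescence reading.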

[3] = biological target: Androgen receptor (Homo sapiens) (UniProt P10275); assay: qHTS assay to identify small molecule agonists of the androgen receptor (AR) signaling pathway using the MDA cell line (AID 743040; also: nearly all actives have a fitted effect of over 20% in size)
Summary of the method: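 Cell-based luciferase reporter: MDA-kb2, MMTV promoter (AR + GR response elements). 16 h compound exposure at 37C; ONE-Glo, 30 min RT, luminescence.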

[4] = biological target: Androgen receptor (Homo sapiens) (UniProt P10275); assay: qHTS assay to identify small molecule antagonists of the androgen receptor (AR) signaling pathway using the MDA cell line (AID 743042; also: nearly all actives have a fitted effect of over 55% in size)
Summary of the method: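 MDA-kb2 cells (human breast carcinoma, stably carrying an MMTV-luciferase reporter responsive to AR and GR) were plated at 3,000 cells/well and preincubated 5 hr at 37C, then given compound plus R1881 agonist for 16 h. ONE-Glo luminescence was read.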

[5] = qHTS assay to identify small molecule antagonists of the thyroid receptor (TR) signaling pathway - cell viability counter screen (AID 743064); also: nearly all actives have a fitted effect of over 50% in size; also: potency is read from the fitted curve at half-maximal effect
Summary of the method: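 Compounds were tested on GH3.TRE-Luc cells in the presence of T3 at 1 nM final. Following 23.5 h at 37 °C, cell viability was quantified by CellTiter-Fluor.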

[6] = qHTS assay to identify small molecule antagonists of the thyroid receptor (TR) signaling pathway (AID 743065); also: nearly all actives have a fitted effect of over 55% in size; also: potency is read from the fitted curve at half-maximal effect
Summary of the method: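 GH3.TRE-Luc rat pituitary cells carrying two TR response elements driving luciferase were plated for 4 h, given compound plus 1 nM T3 (final), and incubated 23.5 h at 37 C. ONE-Glo luminescence measured reporter inhibition; CellTiter-Fluor fluorescence tracked cytotoxicity.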

[7] = tested on: thyroid hormone receptor (rat, GH3 cells); assay: qHTS assay to identify small molecule agonists of the thyroid receptor (TR) signaling pathway (AID 743066; calls by dose curve)
[8] = qHTS assay to identify small molecule antagonists of the estrogen receptor alpha (ER-alpha) signaling pathway using the BG1 cell line - cell viability counter screen (AID 743081);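 also: compound given together with 17beta-estradiol as the ER stimulus; series mostly up to about 70 µM; nearly all actives have a fitted effect of over 45% in size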
[9] = biological target: Aromatase (Homo sapiens) (UniProt P11511); assay: qHTS assay to identify aromatase inhibitors (AID 743083); also: nearly all actives have a fitted effect of over 55% in size; also: potency is read from the fitted curve at half-maximal effect
[10] = qHTS assay to identify aromatase inhibitors - cell viability counter screen (AID 743084);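 also: cells stimulated with testosterone during compound exposure; nearly all actives have a fitted effect of over 55% in size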; also: potency is read from the fitted curve at half-maximal effect
[11] = qHTS assay for identifying genotoxic compounds that show differential cytotoxicity against isogenic chicken DT40 cell lines with known DNA damage response pathways - Rev3 mutant cell line (AID 743014); also: nearly all actives have a fitted effect of over 55% in size; also: potency is read from the fitted curve at half-maximal effect
[12] = qHTS assay for identifying genotoxic compounds that show differential cytotoxicity against isogenic chicken DT40 cell lines with known DNA damage response pathways - Rad54/Ku70 mutant cell line (AID 743015); also: nearly all actives have a fitted effect of over 60% in size; also: potency is read from the fitted curve at half-maximal effect
[13] = qHTS assay to identify small molecule antagonists of the androgen receptor (AR) signaling pathway using the MDA cell line - cell viability counter screen (AID 743041; also: nearly all actives have a fitted effect of over 45% in size; also: potency is read from the fitted curve at half-maximal effect)
Summary of the method: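 In this qHTS counter assay, fluorescence intensity after CellTiter-Fluor addition indicated viability of MDA-kb2 AR-luc cells given compounds and R1881 for 16 h at 37C.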

[14] = qHTS assay to identify small molecule antagonists of the estrogen receptor alpha (ER-alpha) signaling pathway - cell viability counter screen (AID 743074; calls by dose curve;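 also: HEK293 cells carrying ER-alpha-UAS-bla reporter stimulated with 17beta-estradiol; nearly all actives have a fitted effect of over 45% in size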)
[15] = qHTS assay to identify small molecule antagonists of the androgen receptor (AR) signaling pathway - cell viability counter screen (AID 743033; also: nearly all actives have a fitted effect of over 45% in size; also: potency is read from the fitted curve at half-maximal effect)
[16] = biological target: Estrogen receptor (Homo sapiens) (UniProt P03372); assay: qHTS assay to identify small molecule agonists of the estrogen receptor alpha (ER-alpha) signaling pathway (AID 743075; calls by dose curve;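 also: HEK293 GripTite cells with ER-alpha and UAS-driven beta-lactamase reporter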; also: potency is read from the fitted curve at half-maximal effect)
[17] = biological target: Estrogen receptor (Homo sapiens) (UniProt P03372); assay: qHTS assay to identify small molecule agonists of the estrogen receptor alpha (ER-alpha) signaling pathway using the BG1 cell line (AID 743079); also: nearly all actives have a fitted effect of over 20% in size; also: potency is read from the fitted curve at half-maximal effect
[18] = biological target: Estrogen receptor (Homo sapiens) (UniProt P03372); assay: qHTS assay to identify small molecule antagonists of the estrogen receptor alpha (ER-alpha) signaling pathway (AID 743069; active = well fitted curve in the direction sought with a large enough effect in the signal ratio in the repeat runs, not every such curve was filed as active; inconclusive = weak or mixed curves, or effect the other way; inactive = no such curve, though single readings can be large or run the other way; the % refers to the signal ratio; also: potency is read from the fitted curve at half-maximal effect)
Summary of the method: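 A 17beta-estradiol challenge was applied right after compound transfer to ER-alpha-UAS-bla HEK293 cells previously kept in charcoal-stripped serum. Plates stood 18 hr at 37C and 5% CO2; fluorescence was read following 2 hr FRET substrate loading at room temperature.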

[19] = qHTS assay to identify small molecule antagonists of the estrogen receptor alpha (ER-alpha) signaling pathway using the BG1 cell line (AID 743080; calls by dose curve;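 also: BG1 cells stimulated with 17beta-estradiol alongside compound; nearly all actives have a fitted effect of over 25% in size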; also: potency is read from the fitted curve at half-maximal effect)
Summary of the method: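 Luciferase inhibition measured with ONE-Glo after 30 min at RT in BG1Luc4E2 cells given test compounds and 17beta-estradiol for 21.5 h at 37 C; CellTiter-Fluor viability read in the same wells beforehand.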

Estrogen receptor (Homo sapiens), sequence (P03372 whole entry, looked up): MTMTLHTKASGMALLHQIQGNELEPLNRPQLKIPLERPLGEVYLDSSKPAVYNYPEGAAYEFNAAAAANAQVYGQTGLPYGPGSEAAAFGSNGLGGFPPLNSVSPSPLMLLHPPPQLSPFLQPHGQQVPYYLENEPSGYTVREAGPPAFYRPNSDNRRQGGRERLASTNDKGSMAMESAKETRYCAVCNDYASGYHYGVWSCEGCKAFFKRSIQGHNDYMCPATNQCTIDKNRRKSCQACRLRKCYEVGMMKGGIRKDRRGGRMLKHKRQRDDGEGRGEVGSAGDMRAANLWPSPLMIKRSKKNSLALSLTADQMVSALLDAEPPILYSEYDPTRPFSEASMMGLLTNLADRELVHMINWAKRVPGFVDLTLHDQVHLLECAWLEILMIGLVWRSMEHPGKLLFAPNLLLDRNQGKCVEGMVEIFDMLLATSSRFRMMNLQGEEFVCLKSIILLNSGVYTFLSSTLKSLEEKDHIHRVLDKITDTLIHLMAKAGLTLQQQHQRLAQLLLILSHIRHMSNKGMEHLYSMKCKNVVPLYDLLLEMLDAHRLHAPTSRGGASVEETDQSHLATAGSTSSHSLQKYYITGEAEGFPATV
Aromatase (Homo sapiens), sequence (P11511 whole entry, looked up): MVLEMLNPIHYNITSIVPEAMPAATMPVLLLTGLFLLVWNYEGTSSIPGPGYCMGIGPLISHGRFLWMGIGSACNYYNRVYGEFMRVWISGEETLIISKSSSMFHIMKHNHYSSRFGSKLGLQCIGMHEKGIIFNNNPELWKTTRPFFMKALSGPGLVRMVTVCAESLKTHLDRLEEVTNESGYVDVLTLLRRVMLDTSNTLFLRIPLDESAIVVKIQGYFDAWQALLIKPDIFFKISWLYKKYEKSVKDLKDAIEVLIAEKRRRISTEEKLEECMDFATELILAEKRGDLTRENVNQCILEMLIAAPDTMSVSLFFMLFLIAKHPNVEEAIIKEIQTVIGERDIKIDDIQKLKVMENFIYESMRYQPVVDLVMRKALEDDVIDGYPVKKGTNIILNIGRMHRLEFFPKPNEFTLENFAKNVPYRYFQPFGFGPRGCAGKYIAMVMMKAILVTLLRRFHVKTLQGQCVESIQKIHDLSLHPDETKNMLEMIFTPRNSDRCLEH
Androgen receptor (Homo sapiens), sequence (P10275 whole entry, looked up): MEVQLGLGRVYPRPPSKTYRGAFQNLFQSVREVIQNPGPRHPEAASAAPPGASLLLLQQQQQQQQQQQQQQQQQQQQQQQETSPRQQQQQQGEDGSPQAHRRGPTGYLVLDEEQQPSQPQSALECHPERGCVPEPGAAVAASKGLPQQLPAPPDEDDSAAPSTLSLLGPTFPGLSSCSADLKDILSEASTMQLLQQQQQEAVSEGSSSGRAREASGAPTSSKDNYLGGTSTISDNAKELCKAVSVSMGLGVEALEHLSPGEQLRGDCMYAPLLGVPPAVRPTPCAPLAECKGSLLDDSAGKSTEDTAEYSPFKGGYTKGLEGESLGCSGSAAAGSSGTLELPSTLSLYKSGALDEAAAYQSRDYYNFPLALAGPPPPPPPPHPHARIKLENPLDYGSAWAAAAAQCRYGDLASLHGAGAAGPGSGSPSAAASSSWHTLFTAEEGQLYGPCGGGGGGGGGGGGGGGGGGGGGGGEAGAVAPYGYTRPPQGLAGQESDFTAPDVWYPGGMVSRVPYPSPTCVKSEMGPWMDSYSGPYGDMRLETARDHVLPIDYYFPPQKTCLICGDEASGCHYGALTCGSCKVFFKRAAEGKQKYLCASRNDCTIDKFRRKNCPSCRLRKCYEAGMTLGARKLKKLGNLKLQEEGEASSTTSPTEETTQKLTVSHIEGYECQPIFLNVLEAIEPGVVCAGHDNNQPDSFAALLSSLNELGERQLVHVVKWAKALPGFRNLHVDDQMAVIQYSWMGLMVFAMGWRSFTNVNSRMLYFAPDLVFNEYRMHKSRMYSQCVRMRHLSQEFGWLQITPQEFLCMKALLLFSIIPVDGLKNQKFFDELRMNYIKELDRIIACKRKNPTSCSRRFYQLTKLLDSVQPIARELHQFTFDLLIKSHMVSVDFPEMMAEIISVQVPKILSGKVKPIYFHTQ

Row | Compound | Potency [1] | Potency [2] | Potency [3] | Potency [4] | Potency [5] | Potency [6] | outcome [7] | Potency [8] | Potency [9] | Potency [10] | Potency [11] | Potency [12] | Potency [13] | Potency [14] | Potency [15] | Potency [16] | Potency [17] | Potency [18] | Potency [19]
1 | CCCCCCCCc1ccc(O)cc1 | 21.8 µM (active) | inactive | inactive | inactive | 46.1 µM (active) | 30.6 µM (active) | inactive | inactive | 31.7 µM (active) | 21.8 µM (active) | – | – | – | – | – | – | – | – | –
2 | OC(c1ccc(Cl)cc1)(c1ccc(Cl)cc1)C(Cl)(Cl)Cl | 61.1 µM (active) | – | – | – | – | – | inactive | inactive | 61.1 µM (active) | 61.1 µM (active) | 48.6 µM (active) | 48.6 µM (active) | inactive | inactive | – | – | – | – | –
3 | Nc1ccccc1C(=O)Oc1ccc2ccccc2c1 | – | inactive | – | inactive | inactive | inactive | – | inactive | inactive | inactive | – | – | inactive | inactive | inactive | inactive | 4.33 µM (active) | – | –
4 | ClC1=C(Cl)[C@]2(Cl)[C@H]3[C@H]([C@H]4C=C[C@H]3C4)[C@@]1(Cl)C2(Cl)Cl | – | – | – | – | – | 68.6 µM (active) | inactive | inactive | inactive | inactive | – | 61.1 µM (active) | – | inactive | inactive | inactive | 27.3 µM (active) | inactive | inactive
5 | O=S(=O)(c1ccc(Cl)cc1)c1ccc(Cl)cc1 | 24.6 µM (active) | – | – | – | – | inactive | inactive | inactive | – | – | 44.8 µM (active) | 52.8 µM (active) | inactive | – | – | inactive | – | – | 24.6 µM (active)
6 | Fc1cccc(Cl)c1CCl | – | – | – | – | inactive | inactive | inactive | inactive | inactive | inactive | inactive | inactive | – | inactive | inactive | inactive | inactive | – | inactive
7 | O=C(CBr)c1ccc(O)cc1 | – | – | – | – | inactive | inactive | inactive | inactive | inactive | inactive | 68.6 µM (active) | – | inactive | inactive | inactive | – | – | – | –
8 | CCOCCOC(C)=O | – | – | – | – | – | inactive | inactive | – | inactive | inactive | inactive | inactive | inactive | – | inactive | inactive | inactive | inactive | inactive
9 | BrCBr | – | – | – | – | inactive | inactive | inactive | inactive | inactive | inactive | – | – | inactive | inactive | inactive | inactive | inactive | inactive | inactive
10 | Cc1cc(C(F)(C(F)(F)F)C(F)(F)F)ccc1NC(=O)c1cccc(I)c1C(=O)NC(C)(C)CS(C)(=O)=O | – | – | – | – | inactive | 21.8 µM (active) | inactive | inactive | inactive | inactive | 43.5 µM (active) | – | inactive | inactive | inactive | inactive | – | – | inactive
11 | CC(Cc1ccc(C(C)(C)C)cc1)CN1C[C@@H](C)O[C@@H](C)C1 (stereo partly drawn) | 9.69 µM (active) | – | – | – | inactive | – | inactive | inactive | – | – | 5.45 µM (active) | – | – | inactive | – | – | – | – | –
12 | O=C/C(Cl)=C(/Cl)C(=O)O | 17.2 µM (active) | – | – | – | – | 68.6 µM (active) | inactive | inactive | – | – | 19.3 µM (active) and 15.4 µM (active) | 21.7 µM (active) | inactive | – | – | inactive | inactive | – | inactive
13 | Oc1ccc(C2(c3ccc(O)cc3)CCCCC2)cc1 | – | – | – | – | 57.9 µM (active) | 36.5 µM (active) | inactive | inactive | 51.6 µM (active) | 25.9 µM (active) | 65 µM (active) | 57.9 µM (active) | – | – | – | 52.1 µM [inconclusive] (active) | 0.818 µM (active) | 0.52 µM [inconclusive] (active) | –
14 | CC(C)(C)c1cc([N+](=O)[O-])cc(C(C)(C)C)c1O | 6.86 µM (active) | – | – | – | 12.2 µM (active) | 6.86 µM (active) | inactive | – | 17.2 µM (active) | 21.7 µM (active) | 10.9 µM (active) | – | 12.2 µM (active) | – | 5.49 µM (active) | – | – | – | –
15 | CCCCCCCCCBr | – | – | – | – | inactive | inactive | inactive | inactive | inactive | inactive | inactive | inactive | inactive | inactive | inactive | inactive | inactive | inactive | inactive
16 | CC1(C)C(/C=C(\Cl)C(F)(F)F)C1C(=O)OC(C#N)c1cccc(Oc2ccccc2)c1 (stereo not drawn) | inactive | – | – | – | inactive | inactive | inactive | inactive | inactive | inactive | inactive | – | – | inactive | inactive | – | – | – | –
